Bioassay records as filed in PubChem BioAssay.
Rows were chosen to be rich in hits. Some 7.5% of all compounds tested hit in one or more screens of this group.
SMN2 splice enh – increases expression of the SMN2 splice variant; Potency, µM (doses to about 46.1 µM), without a hit: at the top dose activity change, positive = activation, actives largely listed as activators; HEK293 SMN2-luciferase splicing reporter, luminescence, 30-36 h; 210,000 tested, 2.8% active; further: % of control where 0% means no effect; nearly all actives have a fitted effect of over 55% in size
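HEK293 cells carry an SMN2 […]–luciferase reporter in which exon 7 inclusion puts luciferase in frame. Cells were plated 10-12 h before compound addition, then incubated 30-36 h at 37C. ONE-Glo luminescence was read; sodium butyrate at 4.5 mM final served as control.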
NPC1 promoter act – NPC1 promoter activation. 320,000 tested, 2.4% active. AID 485313. Potency, µM (top dose mostly 9.22 µM), for the others: top-dose activation, usual class: activators. Huh7 NPC1 promoter luciferase reporter, 24 h; further: % of control where 0% means no effect; nearly all actives have a fitted effect of over 60% in size
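Compounds in DMSO were transferred onto Huh7 NPC1-luciferase reporter cells pre-incubated 2 h; after 24 h at 37 °C, Amplite reagent was dispensed and luminescence recorded 10 min later.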
Rab9 promoter act – Rab9 promoter activation; Huh7 Rab9 promoter-luciferase reporter, luminescence, 24 h; Potency, µM (top dose mostly 9.22 µM), inactives show at the top dose activation, negative = inhibition, usual class: activators; 320,000 tested, 2.8% active; further: % of control where 0% means no effect; nearly all actives have a fitted effect of over 60% in size
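Cells were plated at 1500 per well in reduced-serum medium with 10% FBS and left 2 h. Compound in DMSO was then added for 24 h at 37 °C. Reporter signal was read by luminescence after 10 min with luciferase detection reagent.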
FLuc counter – counter-screen for miR-21 project: firefly luciferase inhibitors or activators; AID 588342; Potency, µM (titrated, usually from 57.5 µM), for inactives: at the top dose activity change, negative = inhibition, actives largely listed as inhibitors; P08659; purified FLuc, Km substrates, luminescence inhibition; 360,000 tested, 6.9% active;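 further: plate controls were vehicle for no effect and reference inhibitor for full effect; nearly all actives have a fitted effect of over 55% in size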
Target sequence (P08659 whole entry, looked up): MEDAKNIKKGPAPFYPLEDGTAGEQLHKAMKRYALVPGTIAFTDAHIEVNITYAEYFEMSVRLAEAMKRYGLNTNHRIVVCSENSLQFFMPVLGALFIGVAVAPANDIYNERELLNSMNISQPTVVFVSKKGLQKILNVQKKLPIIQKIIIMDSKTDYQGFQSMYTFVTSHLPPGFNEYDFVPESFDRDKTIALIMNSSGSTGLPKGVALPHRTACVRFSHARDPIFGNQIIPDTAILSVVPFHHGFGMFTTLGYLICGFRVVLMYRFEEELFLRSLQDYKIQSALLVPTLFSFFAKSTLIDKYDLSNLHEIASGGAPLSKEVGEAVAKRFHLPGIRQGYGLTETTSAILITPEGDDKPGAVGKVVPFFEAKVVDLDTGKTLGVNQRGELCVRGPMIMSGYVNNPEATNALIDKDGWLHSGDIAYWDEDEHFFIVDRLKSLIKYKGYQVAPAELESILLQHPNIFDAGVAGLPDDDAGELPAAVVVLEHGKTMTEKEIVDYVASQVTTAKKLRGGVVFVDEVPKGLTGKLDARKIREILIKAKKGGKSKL
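Biochemical qHTS of compounds, final roughly 60 µM downward over six points, against 10 nM purified firefly luciferase using Km concentrations of substrates (10 uM D-luciferin, 10 uM ATP) in Tris acetate pH 7.5 buffer; luminescence output.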
ELG1 genotox – inducers of genotoxicity in HEK293T ELG1-luciferase cells; HEK293T ELG1-luciferase reporter, luminescence, 16 h; Potency, µM (highest dose often 46 µM), without a hit: top-dose activity change, positive = activation, actives largely listed as activators; 330,000 tested, 1.3% active; further: % of control where 0% means no effect; nearly all actives have a fitted effect of over 60% in size
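16 hr compound incubation (37 °C, 5% CO2) of HEK293T cells carrying luciferase-tagged ELG1; luciferase then measured by ONE-Glo luminescence after 30 min at RT.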
Luc counter – counter-screen: inhibitors of Kinase-Glo firefly luciferase; Q27757; Kinase-Glo luciferase, ATP luminescence, 8 min; Potency, µM (doses to about 38.3 µM), for inactives: at the top dose activity change, negative = inhibition, hits mostly inhibitors; 200,000 tested, 0.28% active; AID 1379; further: on the % scale 0 is the no-effect control and ±100 the full control effect; nearly all actives have a fitted effect of over 60% in size
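Light output from Kinase-Glo luciferase with luciferin and 10 uM ATP in 50 mM imidazole pH 7.2, KCl, MgCl2, Tween 20, BSA; compound pin-delivered, 8-min ambient incubation, then luminescence read.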
* = called active by the depositor; u = inconclusive; x = not tested or not shown; [ ] = another dose, or the depositor's remark. The call rests on the fitted dose curve; in most records, active means well fitted curve in the direction sought with a large enough effect; inconclusive means small, poorly fitted or top-dose-only effect, or another doubt; inactive means no such curve, though single readings can be large; an effect the other way counts as inactive or inconclusive. Potency means the concentration at half of the fitted maximal effect.

SMILES	SMN2 splice enh	NPC1 promoter act	Rab9 promoter act	FLuc counter	ELG1 genotox	Luc counter
COc1cc(OC)c(C(=O)N/N=C/c2ccoc2)cc1OC	x	0%	7%	-8%	u	x
O=C(Nc1ccc2snnc2c1)Nc1cccc2ccccc12	-8%	-4%	4%	21µM*	-1%	1%
Clc1ncccc1-c1nnn(-c2ccccc2Br)n1	x	23%	25%	17µM*	u	x
CCOC(=O)N1CCN(C(=O)CN2C(=O)c3ccccc3S2(=O)=O)CC1	x	1%	16%	3%	u	x
O=C(O)/C=C/c1cn(-c2ccccc2)nc1-c1cc2ccccc2o1	x	-2%	0%	15µM*	4%	x
CCc1c(C)nc(N)n2c(SCC(=O)N3CCCC(C)C3)nnc12 (stereo not drawn)	x	-1%	4%	6%	-1%	x
O=C(CSc1nnc(NC(=O)c2ccco2)s1)NCc1ccc2c(c1)OCO2	10%	-5%	-8%	u	-2%	1%
CCC(=O)Nc1ccc2c(c1)C(=O)N(C)C2=O	2%	-3%	18%	1%	-7%	1%
O=C(/C=C/Nc1ccc([N+](=O)[O-])cc1Br)c1cccc2ccccc12	5.6µM*	3.2µM*	1.1µM*	2.4µM*	u	-17%
Cc1cc(F)ccc1NC(=O)CCc1c(C)nn(-c2ccc(N3CCCCC3)nn2)c1C	x	-3%	0%	u	-5%	x
Cn1ccc(C(=O)Nc2sc3c(c2C#N)CCC3)n1	x	-2%	0%	u	0%	x
O=C(c1cccs1)c1ccc(-c2cccs2)s1	u	u	0.5µM*	0.3µM*	u	7.9µM*
Cc1cc(N2CCC(C)CC2)nc2ccc(NC(=O)CCC(=O)N3CCN(c4ccccc4F)CC3)cc12	-12%	x	x	4.8µM*	x	x
COc1cc(OC)cc(C(=O)Nc2cccc(-c3ccc4nncn4n3)c2)c1	1%	-7%	-9%	0%	-4%	3%
CC(C)(O)C1CC[C@@]2(C)C3CCC4[C@@]5(C)CCCC(C)(C)C5C(O)C[C@]4(C)[C@]3(C)CC[C@@H]12 (stereo partly drawn)	-4%	x	x	x	x	-3%
CNC(=S)NNC(=O)c1sc(-c2cc(C)on2)nc1C	x	-4%	-1%	17µM*	1%	x
COc1cc(C)c(C(=O)Oc2cc(C)c(C(=O)O)c(O)c2)c(O)c1	x	-2%	7%	19µM*	5%	x
COc1ccc(NCc2ccc3c(c2)OCO3)cc1Cl	12%	17%	21%	u	7%	2%
O=S(=O)(c1ccc2c(c1)OCCO2)N1CCN(c2nc3ccccc3s2)CC1	-26%	-5%	0%	1%	-5%	-2%
Cc1ccc(C)c(/C=N/Nc2ccccn2)c1	19%	-11%	-1%	u	14%	2%
Cc1cccc(-n2c(C)cc(/C=C3\NC(=O)NC3=O)c2C)c1	x	20%	24%	6.7µM*	u	x
O=C(NNC(=O)c1ccc(NC(=O)c2ccccc2)cc1)c1ccccc1	4%	-6%	-1%	-3%	18%	1%
O=C(N/N=C\c1cccc(Cl)c1)c1n[nH]c2c1CCCC2	13µM*	2.5µM*	0.71µM*	1.7µM*	u	-8%
Nc1ccccc1Nc1nc2ccccc2[nH]1	x	0%	-6%	u	-8%	x
N#Cc1cc2c(nc1SC1CC(=O)N(c3ccccc3)C1=O)CCC2 (stereo not drawn)	-78%	-11%	-13%	11µM*	3%	-5%
SMILES	SMN2 splice enh	NPC1 promoter act	Rab9 promoter act	FLuc counter	ELG1 genotox	Luc counter
CCOC(=O)c1nc2c(ccc3ccccc32)cc1C	x	-1%	0%	15µM*	5%	x
COc1ccc(Nc2nnc(SCC3CCCCO3)s2)cc1 (stereo not drawn)	30%	13%	22%	u	4%	2%
COc1ccc(/C=C2\SC(=O)N(CCNC(=O)Cn3cnnn3)C2=O)cc1	7.9µM*	2.8µM*	3.2µM*	12µM*	4µM*	-8%
CCCc1cc(C(=O)Nc2ccc(C)cc2)no1	8%	u	4.5µM*	3.4µM*	u	-2%
CCc1ccc(/C=C2/Sc3ccccc3N(CC(=O)NCCCN3CCOCC3)C2=O)cc1	x	-1%	-2%	19µM*	7%	x
Cc1ccc(NC(=O)Cn2cnc([N+](=O)[O-])c2)cc1C	x	-3%	0%	-3%	6%	x
Cc1nc(N2CCOCC2)c2nc(-c3ccccc3)n(CCN3CCOCC3)c2n1	9%	x	x	x	x	-6%
Cc1cc(=O)[nH]c2c(C)cc(S(=O)(=O)N3CCCCC3)cc12	x	-10%	-10%	0%	16µM*	x
c1ccc2nc(SCc3cn4ccccc4n3)cnc2c1	u	u	u	u	2%	1%
CCc1ccc(NC(=O)N2CCCCCC2)cc1	x	2.2µM*	1.8µM*	13µM*	21µM*	x
COC(=O)CC1C(=O)NCCN1C(=O)CSc1nnc(Nc2ccc(OC)cc2)s1 (stereo not drawn)	x	6%	2%	21µM*	6%	u
O=C(Cc1cccs1)Nc1nc2c(s1)CCCC2	13µM*	u	2.8µM*	17µM*	u	-4%
COCCSc1nnc(NC(=O)c2ccc3c(c2)OCO3)s1	u	u	u	u	u	1%
CCSc1ncnc2c1sc1nc3c(cc12)COC(C)(C)C3	13µM*	3.5µM*	2.8µM*	2.7µM*	u	2%
Cc1ccc(NC(=O)c2ccccc2N2C(=O)C3C4C=CC(C5CC45)C3C2=O)cc1C (stereo not drawn)	x	-6%	2%	7%	-10%	x
Cc1ccc(C(=O)NNC(=O)c2ccco2)cc1	13µM*	u	u	17µM*	u	-2%
Cc1ccc(/C=N/c2sc3c(c2C#N)CCCCC3)o1	-32%	4.5µM*	4µM*	0.17µM*	1.5µM*	u
